The nature of test [1]: NCI Yeast Anticancer Drug Screen. Data for the rad50 strain (AID 155).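 Also: 0% = growth of vehicle-only cultures of the same strain.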 The conditions noted are these: S. cerevisiae rad50 strain growth inhibition, stronger effect = higher value. The method, boiled down: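 Compounds were tested on a yeast strain with an engineered DNA damage repair alteration; the reported value is growth inhibition normalised to vehicle treatment.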
Test [2] can be described thus: NCI Yeast Anticancer Drug Screen. Data for the mec2-1 strain (AID 157). To be noted: S. cerevisiae mec2-1 strain, stronger effect = higher value. The gist of the method:
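Mutant yeast (mec2-1) grown with compound; growth inhibition relative to vehicle control reported.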

Test [3] in a line: NCI Yeast Anticancer Drug Screen. Data for the sgs1 mgt1 strain (AID 161).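 Also: 0% = growth of cultures given vehicle only.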 The conditions noted are these: S. cerevisiae sgs1 mgt1 strain, stronger effect = higher value. The gist of the method:
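Compounds are added to genetically altered yeast, and growth is compared with cultures given vehicle alone to give percent inhibition.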

Test [4] can be described thus: NCI Yeast Anticancer Drug Screen. Data for the cln2 rad14 strain (AID 165).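 Also: 0% = growth equal to vehicle treated cultures.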 The conditions noted are these: S. cerevisiae cln2 rad14 strain, stronger effect = higher value. The method, boiled down:
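Readout is yeast growth inhibition versus vehicle-treated controls, using a strain with cln2 and rad14 alterations exposed to compound.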

Test [5] is described as follows: NCI Yeast Anticancer Drug Screen. Data for the bub3 strain (AID 167). To be noted: S. cerevisiae bub3 mutant strain, stronger effect = higher value. The method, boiled down: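 Growth of a checkpoint-deficient yeast mutant is measured after compound exposure. Values represent inhibition relative to vehicle.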
Test [6] can be described thus: NCI Yeast Anticancer Drug Screen. Data for the mlh1 rad18 strain (AID 175). To be noted: S. cerevisiae mlh1 rad18 strain growth inhibition, stronger effect = higher value. The method, boiled down:
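Genetically defined yeast (DNA repair-deficient) exposed to compounds; growth inhibition determined relative to vehicle.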

The mark [7] stands for this setting: at 5.0 µM (retest, dose inferred, filed as 0.5).
[8] abbreviates: at 50.0 µM (retest, dose inferred, filed as 5.0).

Where “and” joins values, the source holds several entries; their conditions need not be identical. Equal entries are not always repeated. This is part of a sample that, as a whole, favours compounds with a hit. Of some 79,000 tested, about 15% had one in any assay. A structure can be active in one record and inactive in another. Calls of active or inactive are those of the source. Rule as the data show it: active = growth inhibition above about 70%; inactive = the rest.

Take `Nc1nccnc1C(=O)O`: the growth inhibition was -166% (inactive) in test [1] (setting [7]); -152% (inactive) in test [1] (setting [8]); -12.1% (inactive) and 7.75% (inactive) in test [1] (at 50.0 µM); -49% (inactive) in test [2] (setting [7]); -52% (inactive) in test [2] (setting [8]); 20.9% (inactive) and 0.9% (inactive) in test [2] (at 50.0 µM). Besides, the growth inhibition in test [3] (setting [7]) is -63% (inactive); in test [3] (setting [8]) it was -61% (inactive); in test [3] (at 50.0 µM), -2.45% (inactive) and 6.3% (inactive); in test [4] (setting [7]), -59% (inactive); in test [4] (setting [8]), -54% (inactive); in test [4] (at 50.0 µM), 67.5% (inactive) and 5.6% (inactive). For the same molecule, the growth inhibition in test [5] (setting [7]) is -74% (inactive); in test [5] (setting [8]), -75% (inactive); in test [5] (at 50.0 µM), 18.8% (inactive) and -1.75% (inactive); in test [6] (setting [7]), -145% (inactive); in test [6] (setting [8]), -108% (inactive); in test [6] (at 50.0 µM), 11.6% (inactive) and 8.25% (inactive).
On to `O=C1OC(c2ccc(O)cc2)(c2ccc(O)cc2)c2cccc3cccc1c23`, for which the growth inhibition in test [1] (setting [7]) was 25% (inactive); in test [1] (setting [8]) it was 99% (active); in test [1] (at 50.0 µM), 99% (active); in test [2] (setting [7]), 11% (inactive); in test [2] (setting [8]) it was 99% (active); in test [2] (at 50.0 µM) it was 99.2% (active). Besides, the growth inhibition in test [3] (setting [7]) was 17% (inactive); in test [3] (setting [8]), 99% (active); in test [3] (at 50.0 µM), 99% (active); in test [4] (setting [7]), 14% (inactive); in test [4] (setting [8]) it was 99% (active); in test [4] (at 50.0 µM) it was 98.9% (active). Also, the growth inhibition is 11% (inactive) in test [5] (setting [7]); 99% (active) in test [5] (setting [8]); 99% (active) in test [5] (at 50.0 µM); 23% (inactive) in test [6] (setting [7]); 99% (active) in test [6] (setting [8]); 98.3% (active) in test [6] (at 50.0 µM).
Take `CCSSc1ccccc1C(=O)NC(CC)CO` (stereo unspecified): the growth inhibition in test [1] (setting [7]) was 1% (inactive); in test [1] (setting [8]), 59% (inactive); in test [1] (at 50.0 µM), 73.5% (active); in test [2] (setting [7]) it was 15% (inactive); in test [2] (setting [8]) it was 69% (inactive); in test [2] (at 50.0 µM), 20.8% (inactive). For the same molecule, the growth inhibition in test [3] (setting [7]) is 20% (inactive); in test [3] (setting [8]), 71% (active); in test [3] (at 50.0 µM) it was 94.3% (active); in test [4] (setting [7]), 0% (inactive); in test [4] (setting [8]), 12% (inactive); in test [4] (at 50.0 µM), 19.4% (inactive). Moreover, the growth inhibition in test [5] (setting [7]) was -10% (inactive); in test [5] (setting [8]), 62% (inactive); in test [5] (at 50.0 µM), 65.5% (inactive); in test [6] (setting [7]), 3% (inactive); in test [6] (setting [8]), 73% (active); in test [6] (at 50.0 µM), 65.5% (inactive).
Regarding `O=C1OC(CN2CCOCC2)CN1/N=C/c1ccc([N+](=O)[O-])o1` (stereo unspecified), the growth inhibition in test [1] (setting [7]) was 6% (inactive); in test [1] (setting [8]), 50% (inactive); in test [1] (at 50.0 µM) it was 65.8% (inactive) and -2.7% (inactive); in test [2] (setting [7]) it was 8% (inactive); in test [2] (setting [8]) it was 41% (inactive); in test [2] (at 50.0 µM) it was 26.6% (inactive) and 14.2% (inactive). Besides, the growth inhibition in test [3] (setting [7]) is 18% (inactive); in test [3] (setting [8]) it was 80% (active); in test [3] (at 50.0 µM) it was 86% (active) and 69.8% (inactive); in test [4] (setting [7]), 1% (inactive); in test [4] (setting [8]), 51% (inactive); in test [4] (at 50.0 µM), 38.3% (inactive) and -8.55% (inactive). The growth inhibition was -4% (inactive) in test [5] (setting [7]); 9% (inactive) in test [5] (setting [8]); 36.6% (inactive) and 0.1% (inactive) in test [5] (at 50.0 µM); 13% (inactive) in test [6] (setting [7]); 76% (active) in test [6] (setting [8]); 75.7% (active) and 34.3% (inactive) in test [6] (at 50.0 µM).
With `CCCCCCCCCCCCCCCC[N+](C)(C)Cc1cnc[nH]1`, the growth inhibition in test [1] (setting [7]) is 99% (active); in test [1] (setting [8]), 98% (active); in test [1] (at 50.0 µM), 90.3% (active); in test [2] (setting [7]), 99% (active); in test [2] (setting [8]) it was 99% (active); in test [2] (at 50.0 µM), 91.2% (active). For the same molecule, the growth inhibition was 98% (active) in test [3] (setting [7]); 99% (active) in test [3] (setting [8]); 91.8% (active) in test [3] (at 50.0 µM); 95% (active) in test [4] (setting [7]); 99% (active) in test [4] (setting [8]); 89.7% (active) in test [4] (at 50.0 µM). The growth inhibition in test [5] (setting [7]) was 99% (active); in test [5] (setting [8]), 99% (active); in test [5] (at 50.0 µM), 91% (active); in test [6] (setting [7]), 98% (active); in test [6] (setting [8]) it was 98% (active); in test [6] (at 50.0 µM), 89.1% (active).
As for `CC(=O)NC1CCC(C2CCCCC2)CC1C1CCCCC1` (stereo unspecified), the growth inhibition in test [1] (setting [7]) was -2% (inactive); in test [1] (setting [8]), 85% (active); in test [1] (at 50.0 µM), 93.6% (active); in test [2] (setting [7]), -1% (inactive); in test [2] (setting [8]) it was 87% (active); in test [2] (at 50.0 µM) it was 95.7% (active). Moreover, the growth inhibition in test [3] (setting [7]) is 4% (inactive); in test [3] (setting [8]), 93% (active); in test [3] (at 50.0 µM), 90.7% (active); in test [4] (setting [7]), 1% (inactive); in test [4] (setting [8]) it was 82% (active); in test [4] (at 50.0 µM), 89.7% (active). In addition, the growth inhibition was 3% (inactive) in test [5] (setting [7]); 86% (active) in test [5] (setting [8]); 95% (active) in test [5] (at 50.0 µM); -1% (inactive) in test [6] (setting [7]); 86% (active) in test [6] (setting [8]); 92% (active) in test [6] (at 50.0 µM).
As for `CSC1SCC2C(=O)N(C)C(C(C)C)C(=O)OCC(NC(=O)c3cnc4ccccc4n3)C(=O)NC(C)C(=O)N(C)C1C(=O)N(C)C(C(C)C)C(=O)OCC(NC(=O)c1cnc3ccccc3n1)C(=O)NC(C)C(=O)N2C` (stereo unspecified), the growth inhibition in test [1] (setting [7]) was 8% (inactive) and 97% (active); in test [1] (setting [8]) it was 98% (active) and 97% (active); in test [1] (at 50.0 µM), 98.8% (active) and 91.2% (active); in test [2] (setting [7]), 4% (inactive) and 99% (active); in test [2] (setting [8]) it was 98% (active); in test [2] (at 50.0 µM) it was 99.5% (active) and 91.7% (active). In addition, the growth inhibition in test [3] (setting [7]) is 2% (inactive) and 98% (active); in test [3] (setting [8]), 98% (active); in test [3] (at 50.0 µM) it was 98.8% (active) and 93% (active); in test [4] (setting [7]), 8% (inactive) and 94% (active); in test [4] (setting [8]), 98% (active) and 96% (active); in test [4] (at 50.0 µM), 98.2% (active) and 90.2% (active). Moreover, the growth inhibition in test [5] (setting [7]) is 7% (inactive) and 96% (active); in test [5] (setting [8]), 98% (active) and 97% (active); in test [5] (at 50.0 µM) it was 98.7% (active) and 90.3% (active); in test [6] (setting [7]), 6% (inactive) and 98% (active); in test [6] (setting [8]), 98% (active) and 97% (active); in test [6] (at 50.0 µM) it was 99% (active) and 90.2% (active).

The values above are taken from PubChem BioAssay (NCI).
